Experimental data from the supplement of paper PMC11732987, “Enantioselective OTUD7B fragment discovery through chemoproteomics screening and high-throughput optimisation” (Communications Chemistry, 2025).

Legend:
Assay in all cases: log2 ratio of Biotin-Ahx-Ub-VS probe labelling (fragment/DMSO); higher = less target engagement (more negative = stronger competition), active = hit call of the paper (q ≤ 0.05, log2 ratio ≤ -1)
Conditions in all cases: compound concentration: 200 uM; treatment time: 3 h
USP19 = target: T1, USP19 (UniProt O94966)
T1 sequence (whole entry): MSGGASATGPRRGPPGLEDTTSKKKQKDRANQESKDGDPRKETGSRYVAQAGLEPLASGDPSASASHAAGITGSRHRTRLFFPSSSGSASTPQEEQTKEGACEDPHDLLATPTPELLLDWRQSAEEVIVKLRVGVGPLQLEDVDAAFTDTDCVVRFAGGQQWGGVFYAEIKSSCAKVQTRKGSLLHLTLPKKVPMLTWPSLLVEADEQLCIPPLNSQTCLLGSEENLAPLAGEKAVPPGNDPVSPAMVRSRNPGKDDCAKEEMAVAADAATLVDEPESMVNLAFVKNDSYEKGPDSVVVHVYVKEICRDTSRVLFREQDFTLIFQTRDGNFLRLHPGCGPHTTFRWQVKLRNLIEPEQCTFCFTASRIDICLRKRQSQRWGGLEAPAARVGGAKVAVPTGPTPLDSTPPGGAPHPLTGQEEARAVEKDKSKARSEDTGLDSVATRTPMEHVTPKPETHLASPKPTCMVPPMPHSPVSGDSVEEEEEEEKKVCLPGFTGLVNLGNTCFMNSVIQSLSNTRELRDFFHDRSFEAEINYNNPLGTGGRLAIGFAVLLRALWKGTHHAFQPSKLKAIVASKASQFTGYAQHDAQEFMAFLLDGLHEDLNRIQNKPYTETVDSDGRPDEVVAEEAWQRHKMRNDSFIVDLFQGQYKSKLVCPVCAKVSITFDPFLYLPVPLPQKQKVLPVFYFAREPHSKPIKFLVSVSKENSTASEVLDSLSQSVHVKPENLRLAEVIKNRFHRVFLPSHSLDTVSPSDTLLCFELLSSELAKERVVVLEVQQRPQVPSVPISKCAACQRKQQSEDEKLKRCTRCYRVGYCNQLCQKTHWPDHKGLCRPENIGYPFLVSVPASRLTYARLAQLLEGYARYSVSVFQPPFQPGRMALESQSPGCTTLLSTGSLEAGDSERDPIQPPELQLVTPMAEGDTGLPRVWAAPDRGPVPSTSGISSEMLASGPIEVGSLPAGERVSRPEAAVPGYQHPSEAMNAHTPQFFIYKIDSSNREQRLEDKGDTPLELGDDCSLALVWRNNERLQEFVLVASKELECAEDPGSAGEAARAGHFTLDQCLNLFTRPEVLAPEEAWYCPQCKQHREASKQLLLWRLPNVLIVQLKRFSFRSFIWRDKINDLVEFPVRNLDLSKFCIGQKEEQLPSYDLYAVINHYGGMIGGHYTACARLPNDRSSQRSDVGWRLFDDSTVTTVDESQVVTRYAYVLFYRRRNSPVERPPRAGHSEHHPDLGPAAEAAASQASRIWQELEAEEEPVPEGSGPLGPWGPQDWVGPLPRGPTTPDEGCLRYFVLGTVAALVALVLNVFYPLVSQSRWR
Procedure, shortened: (§1)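 Labelling with Biotin-Ahx-Ub-VS (0.5 µM final, 1 h) followed a 3 h triplicate treatment of HEK293T lysate (495 µg per sample, Tris/CHAPS/IGEPAL buffer with protease inhibitors) with fragment at 200 µM or vehicle. Labelled DUBs were NeutrAvidin-enriched, digested with LysC and trypsin, and run by diaPASEF LC-MS/MS. The values, average log2 fragment/vehicle ratios by unpaired t-test, come from global-median-normalised Spectronaut label-free quantities. Proteins with ≥2 unique peptides were used.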

USP24 = USP24 (UniProt Q9UPU5)
USP24, sequence (Q9UPU5 whole entry): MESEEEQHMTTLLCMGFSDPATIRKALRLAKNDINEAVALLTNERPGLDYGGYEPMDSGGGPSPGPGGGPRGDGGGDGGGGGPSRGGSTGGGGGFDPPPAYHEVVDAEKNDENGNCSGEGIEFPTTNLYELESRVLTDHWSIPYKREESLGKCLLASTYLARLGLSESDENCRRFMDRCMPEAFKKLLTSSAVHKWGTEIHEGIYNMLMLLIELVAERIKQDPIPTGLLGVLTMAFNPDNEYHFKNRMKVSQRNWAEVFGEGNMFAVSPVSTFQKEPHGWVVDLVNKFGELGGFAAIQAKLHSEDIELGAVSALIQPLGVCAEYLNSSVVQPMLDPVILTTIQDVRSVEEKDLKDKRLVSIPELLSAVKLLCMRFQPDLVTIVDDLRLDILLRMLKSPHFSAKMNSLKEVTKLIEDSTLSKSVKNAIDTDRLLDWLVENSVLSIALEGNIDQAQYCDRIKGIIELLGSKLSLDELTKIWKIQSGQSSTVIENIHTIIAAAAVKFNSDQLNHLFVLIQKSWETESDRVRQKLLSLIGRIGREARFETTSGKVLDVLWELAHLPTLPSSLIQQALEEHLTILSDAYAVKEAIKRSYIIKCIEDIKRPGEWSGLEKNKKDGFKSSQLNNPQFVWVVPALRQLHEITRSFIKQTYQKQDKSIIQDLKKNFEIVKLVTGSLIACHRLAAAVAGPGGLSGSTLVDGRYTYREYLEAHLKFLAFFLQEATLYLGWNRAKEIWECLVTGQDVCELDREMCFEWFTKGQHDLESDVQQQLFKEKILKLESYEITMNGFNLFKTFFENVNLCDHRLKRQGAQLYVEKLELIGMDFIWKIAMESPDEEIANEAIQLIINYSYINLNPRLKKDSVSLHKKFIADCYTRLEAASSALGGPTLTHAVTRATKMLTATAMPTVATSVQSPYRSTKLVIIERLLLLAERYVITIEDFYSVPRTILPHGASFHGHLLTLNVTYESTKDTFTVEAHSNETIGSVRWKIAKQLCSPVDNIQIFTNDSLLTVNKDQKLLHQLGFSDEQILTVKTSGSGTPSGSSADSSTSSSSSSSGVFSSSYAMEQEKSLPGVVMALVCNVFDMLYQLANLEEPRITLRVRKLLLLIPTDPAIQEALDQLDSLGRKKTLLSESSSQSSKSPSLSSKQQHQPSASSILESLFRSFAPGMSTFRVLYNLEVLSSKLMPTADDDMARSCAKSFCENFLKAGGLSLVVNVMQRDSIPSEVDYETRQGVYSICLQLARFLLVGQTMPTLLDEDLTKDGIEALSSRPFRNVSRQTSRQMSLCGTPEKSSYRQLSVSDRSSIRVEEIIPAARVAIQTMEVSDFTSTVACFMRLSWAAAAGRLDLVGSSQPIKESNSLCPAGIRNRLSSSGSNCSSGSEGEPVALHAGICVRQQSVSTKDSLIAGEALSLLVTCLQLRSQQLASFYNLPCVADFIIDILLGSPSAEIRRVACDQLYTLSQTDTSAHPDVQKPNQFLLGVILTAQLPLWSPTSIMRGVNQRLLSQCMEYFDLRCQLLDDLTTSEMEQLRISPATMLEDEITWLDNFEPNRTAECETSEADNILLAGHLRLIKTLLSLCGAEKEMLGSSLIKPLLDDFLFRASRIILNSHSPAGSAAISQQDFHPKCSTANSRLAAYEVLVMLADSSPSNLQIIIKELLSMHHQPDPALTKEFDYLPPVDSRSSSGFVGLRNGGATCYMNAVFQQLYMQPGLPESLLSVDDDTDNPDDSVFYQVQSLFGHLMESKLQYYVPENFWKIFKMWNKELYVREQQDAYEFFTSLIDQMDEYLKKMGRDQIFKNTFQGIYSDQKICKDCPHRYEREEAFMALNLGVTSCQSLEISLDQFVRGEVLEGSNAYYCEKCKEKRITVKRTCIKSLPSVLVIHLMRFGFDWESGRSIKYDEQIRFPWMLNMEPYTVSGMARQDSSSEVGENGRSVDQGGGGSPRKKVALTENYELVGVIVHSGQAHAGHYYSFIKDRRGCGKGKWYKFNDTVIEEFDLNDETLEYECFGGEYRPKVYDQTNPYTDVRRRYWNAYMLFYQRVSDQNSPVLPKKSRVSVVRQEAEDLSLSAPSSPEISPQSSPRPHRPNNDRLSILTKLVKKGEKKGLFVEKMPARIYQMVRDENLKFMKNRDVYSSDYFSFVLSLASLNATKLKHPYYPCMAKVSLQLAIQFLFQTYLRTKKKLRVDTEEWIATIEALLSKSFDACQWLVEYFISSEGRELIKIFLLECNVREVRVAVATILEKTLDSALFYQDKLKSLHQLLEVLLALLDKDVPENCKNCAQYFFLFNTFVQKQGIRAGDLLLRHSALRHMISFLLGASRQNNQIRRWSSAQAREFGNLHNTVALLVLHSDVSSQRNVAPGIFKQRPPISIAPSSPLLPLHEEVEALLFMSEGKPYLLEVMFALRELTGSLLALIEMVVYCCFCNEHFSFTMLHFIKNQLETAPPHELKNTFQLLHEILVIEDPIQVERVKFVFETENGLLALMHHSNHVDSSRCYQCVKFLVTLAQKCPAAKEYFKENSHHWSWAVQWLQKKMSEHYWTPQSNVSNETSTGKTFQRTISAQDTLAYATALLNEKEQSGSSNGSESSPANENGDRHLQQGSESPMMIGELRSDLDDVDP
Procedure, shortened: as §1

USP25 = target: T2, USP25 (UniProt Q9UHP3)
T2 sequence (whole entry): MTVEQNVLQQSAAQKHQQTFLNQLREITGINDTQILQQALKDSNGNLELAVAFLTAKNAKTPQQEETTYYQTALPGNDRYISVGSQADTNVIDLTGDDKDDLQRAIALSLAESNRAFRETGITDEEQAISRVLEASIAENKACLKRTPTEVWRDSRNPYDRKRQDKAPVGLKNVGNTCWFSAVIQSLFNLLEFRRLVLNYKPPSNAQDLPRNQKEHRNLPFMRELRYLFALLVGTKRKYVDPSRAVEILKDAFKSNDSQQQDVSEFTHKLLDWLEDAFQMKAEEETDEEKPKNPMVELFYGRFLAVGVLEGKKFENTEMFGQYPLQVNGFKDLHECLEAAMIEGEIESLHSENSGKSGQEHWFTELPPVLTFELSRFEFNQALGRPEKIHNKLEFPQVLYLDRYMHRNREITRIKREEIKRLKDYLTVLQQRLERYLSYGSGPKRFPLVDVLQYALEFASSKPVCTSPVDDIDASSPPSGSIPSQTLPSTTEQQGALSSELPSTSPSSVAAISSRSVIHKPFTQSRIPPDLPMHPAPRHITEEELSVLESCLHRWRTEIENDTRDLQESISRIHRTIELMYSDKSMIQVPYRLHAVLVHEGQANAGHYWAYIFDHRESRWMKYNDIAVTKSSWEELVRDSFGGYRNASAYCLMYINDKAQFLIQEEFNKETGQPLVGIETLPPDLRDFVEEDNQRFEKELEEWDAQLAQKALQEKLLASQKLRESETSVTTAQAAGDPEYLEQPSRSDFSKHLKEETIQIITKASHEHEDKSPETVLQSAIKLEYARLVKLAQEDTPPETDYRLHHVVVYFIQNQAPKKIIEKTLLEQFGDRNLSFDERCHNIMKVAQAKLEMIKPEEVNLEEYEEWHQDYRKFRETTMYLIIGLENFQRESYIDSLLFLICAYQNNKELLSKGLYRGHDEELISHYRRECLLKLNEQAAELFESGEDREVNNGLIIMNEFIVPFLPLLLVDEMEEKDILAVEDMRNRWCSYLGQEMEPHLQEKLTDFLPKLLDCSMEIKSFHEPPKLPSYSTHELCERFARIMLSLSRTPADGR
Procedure, shortened: as §1

USP28 = target: T3, USP28 (UniProt Q96RU2)
T3 sequence (whole entry): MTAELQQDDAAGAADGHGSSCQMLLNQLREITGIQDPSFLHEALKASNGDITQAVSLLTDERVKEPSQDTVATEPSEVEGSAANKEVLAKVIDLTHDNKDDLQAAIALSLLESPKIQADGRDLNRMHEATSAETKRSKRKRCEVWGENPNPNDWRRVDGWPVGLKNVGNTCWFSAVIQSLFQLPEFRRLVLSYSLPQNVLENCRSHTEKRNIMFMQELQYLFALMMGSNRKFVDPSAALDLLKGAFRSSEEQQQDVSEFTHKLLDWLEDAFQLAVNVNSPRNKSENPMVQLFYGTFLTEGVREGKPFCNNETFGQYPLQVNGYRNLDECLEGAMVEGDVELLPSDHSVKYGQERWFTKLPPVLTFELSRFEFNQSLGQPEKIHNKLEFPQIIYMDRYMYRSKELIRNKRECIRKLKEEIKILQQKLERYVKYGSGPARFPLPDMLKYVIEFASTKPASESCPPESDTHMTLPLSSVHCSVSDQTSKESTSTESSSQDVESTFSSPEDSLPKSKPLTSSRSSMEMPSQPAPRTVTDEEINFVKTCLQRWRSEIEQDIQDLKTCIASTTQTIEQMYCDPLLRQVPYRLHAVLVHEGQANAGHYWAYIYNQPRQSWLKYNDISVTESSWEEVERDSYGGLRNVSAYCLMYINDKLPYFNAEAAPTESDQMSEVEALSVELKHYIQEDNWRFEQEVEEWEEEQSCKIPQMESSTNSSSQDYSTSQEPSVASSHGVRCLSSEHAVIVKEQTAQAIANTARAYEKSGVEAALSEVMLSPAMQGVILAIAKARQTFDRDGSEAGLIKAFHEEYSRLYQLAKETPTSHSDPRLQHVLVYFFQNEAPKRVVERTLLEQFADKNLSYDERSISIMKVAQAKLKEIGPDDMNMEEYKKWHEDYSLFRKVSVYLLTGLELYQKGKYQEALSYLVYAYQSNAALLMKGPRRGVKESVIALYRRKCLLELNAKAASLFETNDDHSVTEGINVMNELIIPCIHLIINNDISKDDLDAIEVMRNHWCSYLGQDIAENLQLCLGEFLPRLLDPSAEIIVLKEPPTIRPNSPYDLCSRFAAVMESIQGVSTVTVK
Procedure, shortened: as §1

Measured: log2 ratio of Biotin-Ahx-Ub-VS probe labelling

O=C(CCl)N1CCC(S(=O)(=O)c2ccc(F)cc2)CC1
inactive: USP19 -0.376 | USP24 -0.346 | USP25 -0.444 | USP28 -0.572
